Reference: PubChem BioAssay AID463173 (ICCB-Longwood Screening Facility, Harvard Medical School, 2010)
The campaign covered roughly 52,000 compounds. About 1,700 (3.3%) were called active. Cut-off read from the data, not from the text of the source: active = survival mostly below about 52% (no sharp cut-off); inactive = mostly above about 56%. Many of the other results were omitted from the sample, so actives are more common in it than they were.

Tested on: Wild type
Assay: growth inhibition of S. aureus wild type versus tarO mutant, primary screen, teichoic acid synthesis inhibitors, RN4220, OD600 (AID 463173)
Conditions: S. aureus RN4220 wild type/DeltatarO growth, OD600, 18 h, hits give low values, screened at 18.75 µg/mL (by protocol)

Row | SMILES | survival
1 | Cc1cccc(NC(=O)CSc2nc3n[nH]c(C)c3c(=N)n2-c2cccc(Cl)c2)c1 | 14% (active)
2 | Cc1ccc2nc(Cl)c3cc(C(=O)NC4CCC(C)CC4)sc3c2c1 (stereo not given) | 72% (inactive)
3 | COc1ccc(NC(=O)CCc2nc3cccnc3n2-c2ccccc2)c(OC)c1 | 68% (inactive)
4 | Cc1ccc(N2CCN(C(=O)c3c(C)oc4ncnc(N5CCOCC5)c34)CC2)c(C)c1 | 83% (inactive)
5 | O=C(CN1C(=O)COc2ccc(S(=O)(=O)N3CCOCC3)cc21)N1CCN(c2ccccc2F)CC1 | 100% (inactive)
6 | O=C1CC(c2ccccc2)Sc2ccccc2N1Cc1ccccc1F (stereo not given) | 96% (inactive)
7 | O=c1oc2ccc(Br)cc2cc1-c1nc(-c2ccccc2)no1 | 66% (inactive)
8 | Cc1sc2c(c1C)c(=O)n(CCc1ccccc1)c(=O)n2Cc1ccc(C(C)(C)C)cc1 | 85% (inactive)
9 | C#CCSc1nc2sc3c(c2c(=O)n1Cc1ccccc1)CCCC3 | 44% (inactive)
10 | COc1cc2c(cc1OC)C(COc1ccc(F)cc1)N(C(=O)c1ccc(S(=O)(=O)N3CCCC3)cc1)CC2 (stereo not given) | 88% (inactive)
11 | CCc1nn2c(=O)c(S(=O)(=O)Nc3ccc(C)cc3C)c(C)nc2s1 | 75% (inactive)
12 | O=C(Nc1ccccc1C(F)(F)F)C1(S(=O)(=O)c2ccc(Cl)cc2)CC1 | 94% (inactive)
13 | Cc1cc(C)cc(OCC(=O)Nc2nc(-c3ccc(F)cc3)ns2)c1 | 89% (inactive)
14 | COCCCNS(=O)(=O)c1cc(-c2onc(C)c2C)ccc1OC | 111% (inactive)
15 | CCOc1ccc(OCC)c(NS(=O)(=O)c2ccc3[nH]c(=O)ccc3c2)c1 | 0% (active)
16 | Cc1ccc(CN(C(=O)COc2cc(C)c(Cl)c(C)c2)c2ccccn2)o1 | 78% (inactive)
17 | COc1ccc(-c2cc(C(F)(F)F)nc(NCc3ccccc3)n2)cc1OC | 66% (inactive)
18 | Cc1ccc(C)c(NC(=O)Cn2ncc3c([nH]c4ccccc43)c2=O)c1 | 45% (inactive)
19 | Cc1cc(OC(C)C(=O)Nc2c(C(=O)c3ccc(F)cc3)oc3ccccc23)ccc1Cl (stereo not given) | 68% (inactive)
20 | CCOC(=O)c1cnc2ccccc2c1NCCc1ccc(OC)c(OC)c1 | 53% (inactive)
21 | Cc1nn(CCC(=O)Nc2cccc(C#N)c2)c(C)c1S(=O)(=O)N1CCC(C)CC1 | 69% (inactive)
22 | Cc1cccc(CC(=O)NC2CC(=O)N(c3cccc(F)c3)C2)c1 (stereo not given) | 60% (inactive)
23 | CCOC(=O)c1ccc(N2CCN(c3cccc(Cl)c3)CC2)c(NC(=O)Nc2ccc(Cl)cc2)c1 | 76% (inactive)
24 | CC1CCN(C(=O)Cn2cc(SCC(=O)Nc3ccccc3C(F)(F)F)c3ccccc32)CC1 | 105% (inactive)
25 | Cc1ccc(Cn2c(CNC(=O)c3cccc(C)c3)nc3ccccc32)cc1 | 107% (inactive)
26 | CC(C)Cn1c(=O)c2ccccc2n2c(CCC(=O)N3CCN(c4ccccc4)CC3)nnc12 | 127% (inactive)
27 | Cc1nn(CC(=O)NCCc2ccc(Cl)cc2)c(=O)c2cc3cc(F)ccc3n12 | 74% (inactive)
28 | CCCCN(C)C(=O)C1CCC(Cn2c(=O)[nH]c3ccsc3c2=O)CC1 (stereo not given) | -2% (active)

Row | SMILES | survival
29 | COc1ccc(CC(=O)N2CC(=O)Nc3ccc(Br)cc3C2c2ccc(F)cc2)cc1 (stereo not given) | 64% (inactive)
30 | CC(=O)Nc1ccc(NC(=O)CSc2nc3ccccc3nc2N2CCCCC2)cc1 | 90% (inactive)
31 | CN(C(=O)c1cc2c(Cl)nc3ccccc3c2s1)c1cccc(C(F)(F)F)c1 | 80% (inactive)
32 | COc1ccc(C)cc1NC(=O)c1nnn(CC(=O)Nc2c(C)cccc2C)c1N | 74% (inactive)
33 | CCCCNC(=O)c1sc2ncccc2c1-n1cccc1 | 47% (inactive)
34 | CC(C)(C)c1ccc(C(=O)NC2CCNCC2)cc1 | 108% (inactive)
35 | O=C(O)c1ccc(Cn2cnc3cccnc32)cc1 | 55% (inactive)
36 | Cc1ccc(-n2nc(C)c3nc(CCC(=O)Nc4ccc(F)cc4)c(=O)n(C)c32)cc1 | 80% (inactive)
37 | CCN(C(=O)c1cc2c(s1)-c1ccccc1OC2)c1cccc(C(F)(F)F)c1 | 14% (active)
38 | COC(=O)c1ccccc1NC(=O)c1cc(-c2ccc(Cl)cc2)on1 | 71% (inactive)
39 | CCOC(=O)CSc1ccc2nnc(CCNS(=O)(=O)c3ccccc3)n2n1 | 87% (inactive)
40 | COc1ccc(CNS(=O)(=O)c2ccc(C(=O)N(C)C)s2)cc1 | 87% (inactive)
41 | CCCOc1ccc(CNC(=O)C2CCN(c3nc4ccccc4nc3C(F)(F)F)CC2)cc1 | 59% (inactive)
42 | CCOc1ccc(CCNC(=O)CS(=O)(=O)Cc2nc(-c3cccc(Cl)c3)oc2C)cc1 | 82% (inactive)
43 | CSc1nc2ccc(S(=O)(=O)N3CCCCC3)cc2s1 | 105% (inactive)
44 | CC(C)NC(=O)CSc1cn(CC(=O)N2CCCCCC2)c2ccccc12 | 95% (inactive)
45 | COc1ccc(NC(=O)CSc2nc3ccccc3nc2N2CCCCC2)cc1 | 7% (active)
46 | Cn1cc(S(=O)(=O)N2CCCCCC2)cc1C(=O)N1CCN(c2ccc(F)cc2)CC1 | 71% (inactive)
47 | CC1CCC(Nc2nc3c(-c4cccc(C(F)(F)F)c4)nnn3c3ccccc23)CC1 (stereo not given) | -1% (active)
48 | Cc1ccc(C2C=C(c3ccccc3)Nc3nc(NS(=O)(=O)c4ccccc4)nn32)cc1 (stereo not given) | 83% (inactive)
49 | CCCCNC(=O)CSc1nc2ccccc2nc1Cc1ccc(Cl)cc1 | 146% (inactive)
50 | CCOC(=O)c1ccccc1NC(=O)CSc1nc2cn(CC)nc2c(=O)n1Cc1ccc(Cl)cc1 | 67% (inactive)
51 | O=c1c2sc3ccccc3c2n(Cc2ccccc2F)c(=O)n1CCc1ccccc1 | 86% (inactive)
52 | Cc1c(C(=O)N2CCCC2)oc2c1-c1nn(CC(=O)NCc3cccc(F)c3)cc1CC2 | 85% (inactive)
53 | Cc1ccc(C)c(Nc2nc(-c3ccccc3)c3cc(Br)ccc3n2)c1 | 42% (inactive)
54 | CCOc1ccccc1NC(=O)c1ccc(F)c(S(=O)(=O)N2CCN(c3ccc(F)cc3)CC2)c1 | 60% (inactive)
55 | Cc1nc(-c2ccc(C)c(N3CCN(C(=O)Nc4ccc(Br)cc4)CC3)c2)no1 | -1% (active)
